Measured values from PubChem BioAssay AID1159580 (chemical genetic matrix, 2015).
Where “and” joins values, the source holds several entries; their conditions need not be identical. Equal entries are not always repeated. Screen size: about 5,500 compounds; about 2,000 (36%) were called active. Roughly 18% stayed inconclusive and do not appear here. Cut-off read from the data, not from the text of the source: active = normalized growth mostly below about 0.91 (no sharp cut-off); inconclusive = no clear call, values can overlap the other calls; inactive = mostly above about 0.92. Some of the results follow.

Assay: chemical genetic growth profiling, strain panel (AID 1159580);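 note: tested at 20 µM; growth read once vehicle control cultures reached saturation at 30 °C; 1 = growth at the plate median or of vehicle wells; lower values mean less growth of the strain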
Conditions: growth OD

Measured: normalized growth

COc1cccc(OC)c1OCCNCC1COc2ccccc2O1 (centres undefined)
inactive: S. cerevisiae deletion strains, locus YAL013W, strain DEP1, stronger effect = lower value 1.02 | S. cerevisiae deletion strains, locus YAL040C, strain CLN3, stronger effect = lower value 0.995 | S. cerevisiae deletion strains, locus YBR021W, strain FUR4, stronger effect = lower value 0.991 | S. cerevisiae deletion strains, locus YBR229C, strain ROT2, stronger effect = lower value 1.01 | S. cerevisiae deletion strains, locus YCL029C, strain bik1, stronger effect = lower value 0.982 | S. cerevisiae deletion strains, locus YCL061C, strain MRC1 (second series), stronger effect = lower value 0.999 | S. cerevisiae deletion strains, locus YDL035C, strain GPR1, stronger effect = lower value 1.01 | S. cerevisiae deletion strains, locus YDL074C, strain BRE1, stronger effect = lower value 1.04 | S. cerevisiae deletion strains, locus YDL101C, strain DUN1, stronger effect = lower value 1.03 | S. cerevisiae deletion strains, locus YDL134C, strain PPH21, stronger effect = lower value 1.01 | S. cerevisiae deletion strains, locus YDL185W, strain tfp1, stronger effect = lower value 0.991 | S. cerevisiae deletion strains, locus YDL192W, strain arf1, stronger effect = lower value 0.99 | S. cerevisiae deletion strains, locus YDR101C, strain arx1, stronger effect = lower value 0.965 | S. cerevisiae deletion strains, locus YDR150W, strain NUM1, stronger effect = lower value 1.02 | S. cerevisiae deletion strains, locus YDR162C, strain NBP2, stronger effect = lower value 1.04 | S. cerevisiae deletion strains, locus YDR318W, strain mcm21, stronger effect = lower value 0.966 | S. cerevisiae deletion strains, locus YDR363W, strain ESC2, stronger effect = lower value 0.955 | S. cerevisiae deletion strains, locus YDR388W, stronger effect = lower value 0.983 | S. cerevisiae deletion strains, locus YDR502C, strain sam2, stronger effect = lower value 0.995 | S. cerevisiae deletion strains, locus YEL061C, strain CIN8, stronger effect = lower value 1.01 | S. cerevisiae deletion strains, locus YER002W, strain NOP16, stronger effect = lower value 1 | S. cerevisiae deletion strains, locus YER110C, stronger effect = lower value 0.978 | S. cerevisiae deletion strains, locus YER155C, strain BEM2, stronger effect = lower value 1.01 | S. cerevisiae deletion strains, locus YER167W, strain BCK2, stronger effect = lower value 1 | S. cerevisiae deletion strains, locus YGL078C, strain dbp3, stronger effect = lower value 0.991 | S. cerevisiae deletion strains, locus YGL086W, strain mad1, stronger effect = lower value 0.974 | S. cerevisiae deletion strains, locus YGL248W, strain PDE1, stronger effect = lower value 1.02 | S. cerevisiae deletion strains, locus YGR078C, strain PAC10, stronger effect = lower value 1.03 | S. cerevisiae deletion strains, locus YGR135W, strain pre9, stronger effect = lower value 0.975 | S. cerevisiae deletion strains, locus YGR229C, strain SMI1, stronger effect = lower value 1.01 and 0.909 | S. cerevisiae deletion strains, locus YGR252W, strain gcn5, stronger effect = lower value 0.907 | S. cerevisiae deletion strains, locus YHR030C, strain SLT2, stronger effect = lower value 1.01 | S. cerevisiae deletion strains, locus YHR079C, strain IRE1 (second series), stronger effect = lower value 0.978 | S. cerevisiae deletion strains, locus YHR094C, strain hxt1, stronger effect = lower value 0.992 | S. cerevisiae deletion strains, locus YHR129C, strain ARP1, stronger effect = lower value 1.01 | S. cerevisiae deletion strains, locus YHR200W, strain rpn10, stronger effect = lower value 0.977 | S. cerevisiae deletion strains, locus YIL066C, strain RNR3, stronger effect = lower value 1.01 | S. cerevisiae deletion strains, locus YIL073C, strain SPO22, stronger effect = lower value 0.999 | S. cerevisiae deletion strains, locus YIL125W, strain kgd1, stronger effect = lower value 0.97 | S. cerevisiae deletion strains, locus YIR030C, strain dcg1, stronger effect = lower value 0.986 | S. cerevisiae deletion strains, locus YJL095W, strain BCK1, stronger effect = lower value 0.992 | S. cerevisiae deletion strains, locus YJL134W, strain LCB3, stronger effect = lower value 1.01 | S. cerevisiae deletion strains, locus YJL168C, strain set2, stronger effect = lower value 0.98 | S. cerevisiae deletion strains, locus YJL187C, strain SWE1 (second series), stronger effect = lower value 1.02 | S. cerevisiae deletion strains, locus YJR043C, strain POL32, stronger effect = lower value 1.01 | S. cerevisiae deletion strains, locus YJR075W, strain HOC1, stronger effect = lower value 1.01 and 0.99 | S. cerevisiae deletion strains, locus YKL009W, strain mrt4, stronger effect = lower value 1 | S. cerevisiae deletion strains, locus YKL068W, stronger effect = lower value 0.995 | S. cerevisiae deletion strains, locus YKL085W, strain MDH1 (second series), stronger effect = lower value 1.03 | S. cerevisiae deletion strains, locus YKL085W, strain MDH1, stronger effect = lower value 1.03 | S. cerevisiae deletion strains, locus YKL190W, strain CNB1, stronger effect = lower value 1.01 | S. cerevisiae deletion strains, locus YKR001C, strain vps1, stronger effect = lower value 0.999 | S. cerevisiae deletion strains, locus YLR039C, strain RIC1, stronger effect = lower value 1.11 | S. cerevisiae deletion strains, locus YLR058C, strain SHM2, stronger effect = lower value 1.02 | S. cerevisiae deletion strains, locus YLR102C, strain apc9, stronger effect = lower value 0.983 | S. cerevisiae deletion strains, locus YLR262C, strain YPT6, stronger effect = lower value 1.16 | S. cerevisiae deletion strains, locus YLR268W, strain sec22, stronger effect = lower value 0.98 | S. cerevisiae deletion strains, locus YLR330W, strain CHS5, stronger effect = lower value 1.01 | S. cerevisiae deletion strains, locus YLR342W, strain FKS1 (second series), stronger effect = lower value 0.965 | S. cerevisiae deletion strains, locus YLR371W, strain rom2, stronger effect = lower value 0.982 | S. cerevisiae deletion strains, locus YLR418C, strain cdc73, stronger effect = lower value 0.983 | S. cerevisiae deletion strains, locus YML016C, strain PPZ1, stronger effect = lower value 1.01 | S. cerevisiae deletion strains, locus YML032C, strain rad52, stronger effect = lower value 0.96 | S. cerevisiae deletion strains, locus YML124C, strain tub3, stronger effect = lower value 0.989 | S. cerevisiae deletion strains, locus YMR078C, strain ctf18, stronger effect = lower value 0.985 | S. cerevisiae deletion strains, locus YMR223W, strain ubp8, stronger effect = lower value 0.963 | S. cerevisiae deletion strains, locus YMR263W, strain SAP30, stronger effect = lower value 1.02 and 0.998 | S. cerevisiae deletion strains, locus YMR307W, strain GAS1, stronger effect = lower value 1.08 and 0.993 | S. cerevisiae deletion strains, locus YNL067W, strain RPL9B, stronger effect = lower value 1.02 | S. cerevisiae deletion strains, locus YNL128W, strain TEP1, stronger effect = lower value 1.02 and 1.01 | S. cerevisiae deletion strains, locus YNL153C, strain GIM3, stronger effect = lower value 1.03 | S. cerevisiae deletion strains, locus YNL175C, strain NOP13, stronger effect = lower value 1.02 | S. cerevisiae deletion strains, locus YNL197C, strain WHI3, stronger effect = lower value 1.04 | S. cerevisiae deletion strains, locus YNL224C, strain SQS1, stronger effect = lower value 0.999 | S. cerevisiae deletion strains, locus YNL233W, strain BNI4, stronger effect = lower value 1.02 | S. cerevisiae deletion strains, locus YNL250W, strain rad50, stronger effect = lower value 1.01 | S. cerevisiae deletion strains, locus YNL271C, strain bni1, stronger effect = lower value 0.983 | S. cerevisiae deletion strains, locus YNL298W, strain CLA4, stronger effect = lower value 0.977 | S. cerevisiae deletion strains, locus YNL307C, strain MCK1, stronger effect = lower value 0.975 | S. cerevisiae deletion strains, locus YNL322C, strain KRE1, stronger effect = lower value 1.02 and 0.982 | S. cerevisiae deletion strains, locus YNR052C, strain pop2, stronger effect = lower value 0.966 | S. cerevisiae deletion strains, locus YOL006C, strain TOP1, stronger effect = lower value 1.03 | S. cerevisiae deletion strains, locus YOL012C, strain htz1 1.66 | S. cerevisiae deletion strains, locus YOL147C, strain pex11, stronger effect = lower value 0.991 | S. cerevisiae deletion strains, locus YOR061W, strain CKA2, stronger effect = lower value 1.02 | S. cerevisiae deletion strains, locus YOR069W, strain VPS5, stronger effect = lower value 1.01 | S. cerevisiae deletion strains, locus YOR083W, strain WHI5 (second series), stronger effect = lower value 1.02 | S. cerevisiae deletion strains, locus YOR136W, strain idh2, stronger effect = lower value 0.992 | S. cerevisiae deletion strains, locus YOR144C, strain elg1, stronger effect = lower value 0.994 | S. cerevisiae deletion strains, locus YOR184W, strain ser1, stronger effect = lower value 0.954 | S. cerevisiae deletion strains, locus YOR316C, strain cot1, stronger effect = lower value 0.988 | S. cerevisiae deletion strains, locus YPL055C, strain LGE1, stronger effect = lower value 1.07 and 0.961 | S. cerevisiae deletion strains, locus YPL241C, strain CIN2, stronger effect = lower value 1.01 | S. cerevisiae deletion strains, locus YPR119W, strain clb2, stronger effect = lower value 0.983 | S. cerevisiae deletion strains, locus YPR141C, strain kar3, stronger effect = lower value 0.987 | S. cerevisiae deletion strains, locus YPR163C, strain tif3, stronger effect = lower value 0.985 | S. cerevisiae deletion strains, locus YPR167C, strain met16, stronger effect = lower value 0.986 | S. cerevisiae deletion strains, strain wtn01, stronger effect = lower value 0.988 | S. cerevisiae strains, strain wild type, stronger effect = lower value 1.01
